Screening results deposited in PubChem by The Scripps Research Institute Molecular Screening Center.
A selection: hits, their analogues and other compounds. The true share with any hit is near 3.4%.
MITF inh: human MITF inhibition, primary screen | O75030 | AlphaScreen MITF homodimerization, bead proximity signal | inhibition, % at 2.6 µM | actives 0.91% (n = 650,000) | AID 1259374; in the data active = inhibition above about 50%;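 also: 0% = vehicle wells with protein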
FBW7 act: activators of human E3 ligase FBW7; AlphaScreen FBW7–phospho-cyclin E peptide binding, activator screen; normalized activity (activation), % at 26.1 µM; actives 0.13% (n = 650,000); AID 1259310; in the data active = normalized activity above about 1.9%;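 also: purified mutant Fbw7 with reduced substrate affinity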
GPR151 activ: activates the human receptor GPR151; activation, % at 11.2 µM; PathHunter beta-arrestin GPR151 cells, luminescence; actives 1% (n = 650,000); AID 1508602; in the data active = activation above about 4.9%;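 also: 0% = median of compound wells and 100% = cells with positive control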
TEAD-YAP block: TEAD-YAP interaction inhibition | HEK-TIYL cells, TEAD-Gal4/YAP UAS-luciferase luminescence | inhibition, % at 9.12 µM | actives 1.4% (n = 640,000) | AID 1259422; in the data active = inhibition above about 32%;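 also: 0% = median of test compound wells and 100% = reference inhibitor wells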
The depositor's hits bear a star; · = no result given.

SMILES	MITF inh	FBW7 act	GPR151 activ	TEAD-YAP block
C=C(C)c1cccc(C(C)(C)NC(=O)Nc2ccc(C(C)=O)cc2)c1	5.6	-0.1	0.4	-1.1
COc1cccc(C2C(C#N)=C(N)Oc3cc4ccccc4cc32)c1 (configuration not stated)	11.1	-0.1	1.4	42.5*
Cc1sc2ncnc(NC(C)c3ccc(-n4ccnc4)cc3)c2c1C (configuration not stated)	4.7	-0.1	0.9	46.8*
c1ccc2c(c1)n(CCN1CCCCC1)c1ncnn21	11.8	0.1	-0.4	-5.2
CC(C)Cn1c2nc3ccccc3nc2c2cc(Br)cc(Br)c21	9.5	0.0	-1.2	-4.5
CC(C)CNc1nccn2c(-c3cccc4cccnc34)cnc12	-12.2	-0.1	0.6	41.7*
Cc1ccccc1N=c1oc2ccccc2cc1-c1nc2ccccc2[nH]1	0.0	-0.1	-9.7	42.7*
O=C(Nc1cccc2ccc(-n3ccnc3)nc12)c1ccccc1Cl	2.3	2.3*	1.1	9.2
COc1cccc(/C=N/NC(=O)C2COc3ccccc3O2)c1O (configuration not stated)	68.8*	-1.2	-0.2	7.3
O=C1NC(=S)S/C1=C\c1ccc(SCc2ccco2)o1	58.2*	-1.5	-0.8	18.1
Cc1c(C(=O)Nc2c(F)cccc2F)sc2ncn(CC(=O)Nc3ccc(C(C)C)cc3)c(=O)c12	7.2	0.4	-1.7	16.4
COc1ccc(-c2cn3c4c(=O)n(C)c(=O)n(C)c4nc3n2Cc2ccccn2)cc1	12.3	0.0	0.0	2.6
O=C(COC(=O)c1ccc(Cl)cc1Cl)c1ccc(Br)cc1	13.8	0.1	-1.7	9.1
COc1ccc2oc(C(Cl)(Cl)Cl)cc(=O)c2c1	19.6	0.5	-0.9	50.1*
Fc1ccc(-c2cc3c(nn2)Nc2ccccc2N3)cc1	4.7	0.0	-4.6	85.7*
N#CC1=C(N)Oc2cc3ccccc3cc2C1c1cccs1 (configuration not stated)	29.8	0.2	-1.2	44.0*
COc1cccc(/C=N/NC(=O)c2cc(-c3ccc(C)cc3)n[nH]2)c1	9.7	1.4	1.2	45.4*
COCCNc1c(-c2ccccc2)nc2ccc(C)cn12	4.5	0.1	-1.2	-23.6
Cc1cc(N2CCCC2)c(C)cc1C=O	2.8	0.0	3.0	-11.4
O=C1NC(=S)S/C1=C\c1ccc(O)c(O)c1	54.6*	-0.6	-0.8	-3.6
Cc1ccc2c(c1)CC(c1nc3ccc(-c4ccncc4)cc3[nH]1)CO2 (configuration not stated)	-13.3	-0.2	-0.7	-0.7
CCOc1ccc2nc(NC(=O)c3cccs3)sc2c1	-11.6	0.0	-9.1	30.8
COc1ccc(OCc2nnc(SCCN)n2-c2cccc(C(F)(F)F)c2)cc1	33.4	-0.2	1.0	0.5
COc1ccc(-c2nnc(SCC(=O)Nc3ccc(Cl)cc3C)o2)cc1	-21.9	0.0	-0.2	21.0
C=CCc1cc(/C=c2/sc3n(c2=O)C(c2ccccc2OC(C)C)C(C(=O)OCC)=C(C)N=3)cc(OC)c1O (configuration not stated)	12.9	0.1	-0.1	-2.6
SMILES	MITF inh	FBW7 act	GPR151 activ	TEAD-YAP block
Cc1cccc(OCCOC(=O)c2ccc(S(C)(=O)=O)c([N+](=O)[O-])c2)c1	7.2	-0.1	-0.4	37.6*
COc1ccc(-c2csc(NC(=O)c3ccc(S(=O)(=O)N4CC(C)OC(C)C4)cc3)n2)c(OC)c1 (configuration not stated)	-1.2	0.0	-0.3	32.3*
Cc1ccc(-c2nc3cccnc3s2)cc1NC(=O)C(F)(F)F	1.0	0.0	-1.2	32.0*
O=C1OCCN1c1ccc(Nc2nccc(-c3cncc(N4CCOCC4)c3)n2)cc1	0.1	-0.3	0.9	38.5*
CC(C)NC(=O)Cn1nc2c3ccccc3nc(C3CC3)n2c1=O	3.5	0.1	1.7	-1.0
c1ccc2[nH]c(CNc3nc(N4CCOCC4)nc4c3ncn4-c3ccsc3)nc2c1	17.7	-0.3	-1.2	88.4*
Cc1ccccc1C(=O)N(CC(=O)Nc1sc(C)c(C)c1C(N)=O)C1CCCCC1	6.8	-0.1	0.2	12.1
COc1cccc(-c2csc(N3CCN(CC(=O)Nc4cccc(C)c4C)CC3)n2)c1	5.5	0.0	0.3	-1.4
Cc1ccc(/C=C2\SC(=S)N(CCCC(=O)Nc3cccnc3)C2=O)cc1	-2.0	-0.2	1.2	33.6*
COc1ccc(S(=O)(=O)N2CCN(CCO)CC2)cc1	-9.3	0.1	-1.2	-2.6
COc1ccc(C2CC(=O)NC3=C2C(=O)CC(c2ccc(F)cc2)C3)c(OC)c1 (configuration not stated)	10.3	-0.1	-0.2	-6.5
O=C(O)C/C(=C\c1ccc2c(c1)OCCO2)c1nc2ccccc2s1	-6.2	-0.2	1.8	-0.1
C=CCNC(=O)c1cc(-c2ccc(O)cc2)on1	6.4	0.1	-1.1	33.8*
COc1ccc(Nc2nccc(NCc3cccc(C(F)(F)F)c3)n2)cc1	-6.5	-0.2	2.9	30.2
O=C(c1ccccc1-c1ccccc1)N1CCN(c2ccccn2)CC1	19.1	0.0	-0.7	52.0*
COc1ccc(-c2nc(NC3CCN(Cc4ccccc4)CC3)c3ncn(-c4ccsc4)c3n2)cc1	9.8	0.0	0.2	-0.2
COc1ccccc1NC(=O)Cc1nn(C)c(=O)c2ccccc12	13.1	0.0	0.4	35.6*
CCC(=O)Nc1sc2c(c1C(=O)NC)CCCC2	-4.6	0.1	-2.0	1.6
Cc1ccc(/C=c2/sc3nc4cc(C)c(C)cc4n3c2=O)o1	-1.0	-0.2	1.6	-13.4
Cc1ccc(S(=O)(=O)/N=C2/C=C(ON=C3C=CC(=O)C=C3)C(=O)c3ccccc32)cc1	7.5	-0.5	-2.5	45.4*
COc1ccc(OC)c(C2C=C(c3ccc(C)cc3)Nc3ncnn32)c1 (configuration not stated)	-0.7	-0.1	-0.6	66.0*
CSc1ccccc1Nc1ncnc2c1cnn2-c1ccccc1	-2.8	0.0	2.5	-26.9
CCOc1cccc(C(=O)Nc2ccc3ccccc3c2)c1	9.6	0.0	-3.6	58.1*
COc1ccc(OC)c(NC(=O)c2c(NCc3ccc(C)o3)sc3c2CCCC3)c1	3.5	-0.2	2.7	3.9
COc1ccc(C2CC(=O)C3=C(C2)NC(C)=C(C(=O)OC2CCCC2)C3c2cccc([N+](=O)[O-])c2)cc1OC (configuration not stated)	14.2	0.1	0.7	41.9*
SMILES	MITF inh	FBW7 act	GPR151 activ	TEAD-YAP block
O=C(Nc1ccc(N2CCOCC2)cc1)c1ccnc(N2CCC(N3CCOCC3)CC2)c1	5.9	0.0	0.9	7.7
Cc1nc2ccccn2c1C(=O)NCc1ccccc1	-1.7	-0.3	4.8	-4.8
OC(CNc1ccccc1)CN1c2ccccc2Sc2ccccc21 (configuration not stated)	9.1	0.5	-0.1	0.4
Cc1nn2c(=O)/c(=C/c3ccco3)sc2nc1=O	76.7*	-0.5	0.3	4.3
COc1cc([N+](=O)[O-])ccc1N/C=C/C(=O)c1cccs1	5.8	0.5	-4.0	79.6*
Cc1ncn(-c2ccc(Nc3nccc(Nc4cccnc4)n3)cc2)n1	8.3	0.1	0.2	5.8
COc1ccc(CCNc2ncnc3sccc23)cc1OC	18.9	0.6	3.4	55.5*
